High-throughput results as filed in PubChem.
Y pestis TopoI: blocks Yersinia pestis topoisomerase I activity; activity, % at 10 µM; Y. pestis Topo-I cleavage product accumulation, plate reader; actives 0.064% (n = 360,000); in the data active means activity above about 50%, passing the limit was not always enough; inconclusive means no clear call, values can overlap the other calls
PrPC surface inh: cell surface PrPC inhibition, primary TR-FRET screen | P04156 | TR-FRET read-out | inhibition, % at 13.8 µM | actives 0.43% (n = 370,000); in the data active means inhibition above about 24%; further: 0% = median of the test wells and 100% = reference compound wells
PrP UTR inh: suppresses PrP 5' UTR mRNA reporter expression; cell-based PrP 5' UTR mRNA reporter, plate reader; inhibition, % (test concentration not listed); actives 0.35% (n = 340,000); AID 488862; in the data active means inhibition above about 52%; further: 0 = median of the neutral control wells
GDH-TPI counter: counter-screen for M. tuberculosis FBA inhibitors: GDH-TPI coupled enzymes; GDH-TPI coupled enzyme counterscreen, NADH absorbance; inhibition, % at 4.8 µM; actives 1.2% (n = 360,000); AID 588335; in the data active means inhibition above about 30%;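 further: 0% = DMSO wells and 100% = wells lacking the enzyme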
FBA Mtb inh: inhibitors of M. tuberculosis fructose-bisphosphate aldolase; P9WQA3; purified M. tuberculosis FBA, fluorescence read-out; inhibition, % at 1 µM; actives 2.3% (n = 360,000); in the data active means inhibition above about 27%;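 further: 0% = vehicle and 100% = reference inhibitor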
Target sequence (P9WQA3 whole entry, looked up): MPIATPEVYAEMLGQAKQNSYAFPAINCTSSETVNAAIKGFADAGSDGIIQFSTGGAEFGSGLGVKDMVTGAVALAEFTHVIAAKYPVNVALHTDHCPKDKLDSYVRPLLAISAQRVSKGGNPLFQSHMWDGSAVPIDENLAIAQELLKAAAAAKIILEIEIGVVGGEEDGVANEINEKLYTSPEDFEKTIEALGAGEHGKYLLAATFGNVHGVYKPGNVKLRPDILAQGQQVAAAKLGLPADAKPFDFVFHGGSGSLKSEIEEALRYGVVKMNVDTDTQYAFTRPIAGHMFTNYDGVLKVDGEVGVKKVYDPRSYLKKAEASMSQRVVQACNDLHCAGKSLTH
Mtb hypoxia inh: inhibitors of hypoxia-regulated fluorescent reporter in Mycobacterium tuberculosis | fluorescence inhibition, % (no concentration beside the values) | M. tuberculosis hypoxia-regulated fluorescent reporter, fluorescence | actives 0.1% (n = 300,000); in the data active means fluorescence inhibition mostly above about 23%, no sharp cut-off; inactive means mostly below about 17%
PrP 5UTR single: prion 5' UTR mRNA inhibition, cherry-pick retest. shares compounds with PrP UTR inh. cell-based prion protein 5' UTR reporter, plate reader. inhibition, % at 2.5 µM. actives 48% (n = 1,100). AID 504592; in the data active means inhibition above about 54%; inconclusive means no clear call, values can overlap the other calls
Numbers without * were called inactive; ? = inconclusive; . = no result shown; ! = not active in a repeat. Compounds with a hit are over-represented: about 3.8% of the library has one in this group of screens.

SMILES	Y pestis TopoI	PrPC surface inh	PrP UTR inh	GDH-TPI counter	FBA Mtb inh	Mtb hypoxia inh	PrP 5UTR single
CCCOC(=O)C1C2C=C[C@]3(CN(C(C)c4ccc(OC)cc4)C(=O)C13)O2 (stereo partly specified)	.	.	.	.	.	9	.
COc1ccc(CC(=O)OCC(=O)N2CCN(S(=O)(=O)c3ccc(C)cc3C)CC2)cc1	33	-4	88*	3	0	17	-12
Cc1ccc(NC(=O)C(=O)NCc2ccc(C=NNC(=O)c3c(C)nc4cc(C)ccn34)o2)cc1	.	.	.	.	.	8	.
C=CCN1c2ccccc2[C@]23CC(C(=O)OC)N(C(=O)C4CCC4)C2=NC(C(=O)OC)=C(C(=O)OC)C13 (stereo partly specified)	.	.	.	.	.	-1	.
C(=N\Nc1nc2ccccc2[nH]1)/c1ccccc1	-4	4	55*	15	0	.	-56
COc1ccc(C2CC(=O)Oc3cc4c(cc32)OCO4)cc1 (stereo unspecified)	5	-1	53*	-3	-2	0	-7
Nc1c2c(nc3ccccc13)N(c1ccccc1)CC2	0	-24	-30	-3	14	.	.
C/C(=N\NC(=O)c1n[nH]c2c1CCC2)c1cccs1	-1	-3	76*	3	-3	.	73*
C=CCN=C1NN=C(c2ccc3c(c2)OCCO3)CS1	-11	-3	59*	11	3	8	79*
Cc1cc(NN=Cc2ccc(O)cc2O)nc(-n2nc(C)cc2C)n1	.	.	.	.	.	11	.
Cc1cc(C(=O)COC(=O)c2ccccc2Br)c(C)n1CC1CCCO1 (stereo unspecified)	3	0	77*	18	7	6	71*
COC(=O)CN1C(=O)C2C(c3ccc(C)o3)N3C(=O)CN(Cc4ccccc4)C(=O)[C@@]3(C)C2C1=O (stereo partly specified)	.	.	.	.	.	1	.
S=C(NCc1ccco1)Nc1cc(-c2ccccc2)[nH]n1	6	5	62*	-5	2	-5	-4
Cc1cn([C@H]2C[C@H](O)[C@@H](CCC(=O)NCCc3c[nH]c4ccccc34)O2)c(=O)[nH]c1=O	-6	2	59*	7	-1	1	-54
COC(=O)Cc1ccc(NC(=O)c2ccc(C(C)(C)C)cc2)cc1	32	8	79*	-1	13	-6	65*
COc1ccc(OC)c(S(=O)(=O)N2Cc3ccccc3CC2C(=O)Nc2nccs2)c1 (stereo unspecified)	-3	-1	69*	-3	-2	.	-33
CN(C)CC(C)(C)CNS(=O)(=O)c1ccc(OC(F)(F)F)cc1	-2	1	59*	10	-1	6	2
O=C(NCCc1ccccc1)c1ccc2c(c1)OCCO2	-4	4	88*	11	3	.	83*
CCOC(=O)CC1c2ccccc2S(=O)(=O)N1Cc1cccc(C(F)(F)F)c1 (stereo unspecified)	.	.	.	.	.	-1	.
O=C(O)Cn1ncc2ccccc2c1=O	4	-2	-45	-8	-7	-4	.
CCOC(=O)OC(C)OC(=O)[C@@H]1N2C(=O)[C@@H](NC(=O)[C@H](N)c3ccccc3)[C@H]2SC1(C)C (stereo partly specified)	-2	-4	54*	0	7	.	-8
COc1ccc(S(=O)(=O)n2nc(-c3ccc(Cl)cc3)cc2N)cc1OC	-3	10	56*	1	7	.	1
C=CCNc1sc(C(=O)c2ccccc2)c(N)c1C#N	0	-13	0	12	-4	.	.
C=C1C(O)C(Cc2ccccc2)N(Cc2ccccc2Br)S1(=O)=O (stereo unspecified)	.	.	.	.	.	14	.
C=CCN1CCN(C(CC(C)C)c2nnnn2CCOC)CC1 (stereo unspecified)	-10	-9	12	-4	2	.	.
SMILES	Y pestis TopoI	PrPC surface inh	PrP UTR inh	GDH-TPI counter	FBA Mtb inh	Mtb hypoxia inh	PrP 5UTR single
COc1cccc(NC(=O)CSc2nnc(-c3cc(C)n(-c4ccccc4)c3C)o2)c1	30	2	57*	3	1	9	24
CC(OC(=O)CCN=C1NS(=O)(=O)c2ccccc21)C(=O)NCc1ccccc1 (stereo unspecified)	-2	4	67*	1	-1	-3	-14
O=C1c2ccccc2C(O)(c2ncc[nH]2)N1C1CCCCC1 (stereo unspecified)	-6	-2	69*	8	-1	4	-17
Cc1cc(C(=O)CN2C(=O)c3ccccc3S2(=O)=O)c(C)n1C(C)C	13	-8	60*	5	5	2	64*
CC(C)(C)OC(=O)NC(CCCCNC(=O)OCc1ccccc1)c1nnc(C(CCCCNC(=O)OCc2ccccc2)NC(=O)OC(C)(C)C)o1 (stereo unspecified)	.	.	.	.	.	10	.
C=CCc1ccc(OC)c(OC)c1	0	-5	0	8	5	.	.
Cc1[nH]n(-c2ccccc2)c(=O)c1C(=O)c1cccc(F)c1	-5	3	62*	2	1	13	-21
CCCCn1c(-c2ccccc2)nc2c(=O)n(C)c(=O)[nH]c21	3	0	78*	5	196*	7	5
CCOC(=O)N1CCN(C(=O)C(=O)c2cn(CC(=O)N3CCCCCC3)c3ccccc23)CC1	19	9	-6	6	1	1	.
NC(=O)COc1c(-c2ccco2)oc2ccccc2c1=O	12	-18	-22	26	21	4	.
Cc1ccc2c(c1)C1C(CO2)C(c2ccccc2)[C@]2(C)C(=O)N(Cc3ccc(F)cc3)CC(=O)N12 (stereo partly specified)	.	.	.	.	.	1	.
NC(=O)CCC1NC(=O)C(CO)NC(=O)c2cc([N+](=O)[O-])cc(I)c2NCCCCC(C(N)=O)NC(=O)C(Cc2ccc(O)cc2)NC1=O (stereo unspecified)	.	.	.	.	.	19	.
Cc1cc(=O)oc2cc(NC(=O)CCOc3ccccc3)ccc12	3	0	-32	16	20	7	.
CCN(CCO)c1ccc(N=Nc2cc(C)[nH]n2)cc1	-22	-38	61*	4	-28	18	62*
COc1cccc2c1C(=O)c1c(O)c3c(c(O)c1C2=O)C[C@@](O)(C(=O)CO)C[C@@H]3O[C@H]1C[C@H](N)[C@H](O)[C@H](C)O1	-31	-28	89*	8	-8	.	92*
COc1ccc(C(NC(=O)c2cccnc2)c2cc(Cl)c3cccnc3c2O)cc1OC (stereo unspecified)	-2	2	89*	1	-4	-5	30
Cn1cc(C(=O)N2CCCCCC2)c(=O)c2cc(S(=O)(=O)N3CCCCC3)ccc21	4	-4	-22	5	-1	6	.
Cc1c(/C=N\NC(=O)C2COc3ccccc3O2)c2ccccc2n1C (stereo unspecified)	10	4	67*	26	-1	.	83*
COc1ccc(C(=O)N2CCCC(C(=O)N3CCCCCC3)C2)cc1 (stereo unspecified)	4	1	-31	-8	0	-3	.
Cc1ccc(-c2cc3onc(-c4ccccc4)c3c(=O)n2C)cc1	7	2	61*	-7	0	2	11
COc1ccc(OC)c(S(=O)(=O)NN=Cc2ccc3c(c2)OCO3)c1	.	.	.	.	.	8	.
Cc1nc2c(-c3ccccc3)cnn2c(N)c1-c1ccccc1	-9	9	65*	2	12	1	10
